From PubChem BioAssay (NCI)
This is part of a sample that, as a whole, favours compounds with a hit. Of some 83,000 tested, about 20% had one in any assay.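 Percent growth is the endpoint: 0 to 100 indicates growth inhibition (40 means 60% inhibition), 0 means no net growth, and negative values indicate cell death.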 Calls of active or inactive are those of the source. How the source made its calls: active means growth percent below 10; inactive means the rest.

Columns and labels:
Assay in all cases: NCI-60 one-dose screen, 48 h (100 = growth as untreated, 0 = no growth, -100 = all killed)
SK-MEL-2 melanoma = settings: 10 µM unless noted
EKVX NSCLC = settings: 10 µM unless noted
SN12C renal = settings: 10 µM unless noted
UO-31 renal = settings: 10 µM unless noted
ACHN renal = settings: 10 µM unless noted
CAKI-1 renal = settings: 10 µM unless noted
A498 renal = settings: 10 µM unless noted
CCRF-CEM leukemia = settings: 10 µM unless noted
MOLT-4 leukemia = settings: 10 µM unless noted
SR leukemia = settings: 10 µM unless noted
OVCAR-8 ovarian = settings: 10 µM unless noted
OVCAR-5 ovarian = settings: 10 µM unless noted
OVCAR-4 ovarian = settings: 10 µM unless noted
IGROV1 ovarian = settings: 10 µM unless noted
HS 578T breast = settings: 10 µM unless noted
NCI/ADR-RES ovarian = settings: 10 µM unless noted
OVCAR-3 ovarian = settings: 10 µM unless noted
TK-10 renal = settings: 10 µM unless noted
RPMI-8226 leukemia = settings: 10 µM
SK-OV-3 ovarian = settings: 10 µM

Measured: growth

c1ccc2cc(-c3n(Cc4ccc5ccccc5n4)c4ccccc4[n+]3Cc3ccc4ccccc4n3)ccc2c1
inactive: NCI/ADR-RES ovarian 58.6%
active: SK-MEL-2 melanoma -42.9% | EKVX NSCLC 4.21% | SN12C renal 0.451% | UO-31 renal -14.3% | ACHN renal 7.63% | CAKI-1 renal -47.6% | A498 renal -22.3% | CCRF-CEM leukemia 8.55% | MOLT-4 leukemia -32.8% | SR leukemia -24.5% | OVCAR-8 ovarian -0.932% | OVCAR-5 ovarian 8.83% | OVCAR-4 ovarian 4.26% | IGROV1 ovarian -51% | HS 578T breast -9.29%

Cc1ccccc1-n1nnc(C(=O)Nc2ccc(-c3ccccc3)cn2)c1C
inactive: SK-MEL-2 melanoma 42% [50 µM] | EKVX NSCLC 34.8% [50 µM] | SN12C renal 64.4% [50 µM] | UO-31 renal 38.8% [50 µM] | ACHN renal 46% [50 µM] | CAKI-1 renal 31.1% [50 µM] | A498 renal 61.2% [50 µM] | CCRF-CEM leukemia 51.8% [50 µM] | SR leukemia 16% [50 µM] | OVCAR-8 ovarian 41.2% [50 µM] | OVCAR-5 ovarian 87.1% [50 µM] | OVCAR-4 ovarian 11.5% [50 µM] | IGROV1 ovarian 71% [50 µM] | OVCAR-3 ovarian 68.8% [50 µM] | HS 578T breast 90% [50 µM] | NCI/ADR-RES ovarian 33.3% [50 µM]
active: MOLT-4 leukemia 8.31% [50 µM]

CCOC(=O)n1cc(C2=C(c3cn(C)c4ccccc34)COC2=O)c2ccccc21
active: A498 renal -14.3% | OVCAR-3 ovarian -29.8% | HS 578T breast 9.62% | NCI/ADR-RES ovarian 2.15%
inactive: SK-MEL-2 melanoma 57.8% | EKVX NSCLC 45.2% | SN12C renal 23.9% | UO-31 renal 34.8% | ACHN renal 26.6% | CAKI-1 renal 13.2% | CCRF-CEM leukemia 16.8% | SR leukemia 14% | OVCAR-8 ovarian 16.5% | OVCAR-5 ovarian 29.9% | OVCAR-4 ovarian 28.8% | IGROV1 ovarian 14.7%

COc1cc(-c2nc(SC(C)C)nc(Nc3cccc(C)c3)c2C#N)cc(OC)c1OC
inactive: SK-MEL-2 melanoma 118% | EKVX NSCLC 109% | SN12C renal 102% | UO-31 renal 84.8% | ACHN renal 103% | CAKI-1 renal 94.5% | A498 renal 102% | CCRF-CEM leukemia 104% | MOLT-4 leukemia 93.5% | SR leukemia 95% | OVCAR-8 ovarian 93.5% | OVCAR-5 ovarian 107% | IGROV1 ovarian 103% | OVCAR-3 ovarian 115% | HS 578T breast 104% | NCI/ADR-RES ovarian 105%

CCN(CC)c1ccc(/C=C(\C#N)c2cc3ccccc3[nH]2)cc1
inactive: SK-MEL-2 melanoma 43.3% | EKVX NSCLC 71.5% | SN12C renal 69.4% | UO-31 renal 81.1% | ACHN renal 70.7% | CAKI-1 renal 41.6% | A498 renal 52.7% | CCRF-CEM leukemia 50.9% | MOLT-4 leukemia 37.8% | SR leukemia 24.6% | OVCAR-5 ovarian 72.4% | OVCAR-4 ovarian 68.2% | IGROV1 ovarian 65.1% | OVCAR-3 ovarian 20.9% | HS 578T breast 58.3% | NCI/ADR-RES ovarian 35.4%

CN(C)c1ccc(/C=C(\C#N)c2cc3ccccc3n2C)cc1
active: A498 renal -9.38% | OVCAR-3 ovarian -4.72% | NCI/ADR-RES ovarian 7.61%
inactive: SK-MEL-2 melanoma 54.7% | EKVX NSCLC 41.6% | SN12C renal 38.7% | UO-31 renal 51.7% | ACHN renal 38.9% | CAKI-1 renal 30.7% | CCRF-CEM leukemia 19.1% | MOLT-4 leukemia 21.6% | OVCAR-8 ovarian 34.8% | OVCAR-5 ovarian 38.5% | OVCAR-4 ovarian 40.3% | IGROV1 ovarian 26.7% | HS 578T breast 20.9%

c1ccc(-c2n(Cc3ccc4ccccc4c3)c3ccccc3[n+]2Cc2ccc3ccccc3c2)cc1
active: SK-MEL-2 melanoma -36.1% | EKVX NSCLC 3.45% | SN12C renal -79.4% | UO-31 renal -79.7% | ACHN renal -4.48% | CAKI-1 renal -44.7% | A498 renal -40.6% | CCRF-CEM leukemia 2.6% | MOLT-4 leukemia -21.8% | SR leukemia -23.6% | OVCAR-8 ovarian -22.9% | OVCAR-5 ovarian 2.69% | OVCAR-4 ovarian -4.85% | IGROV1 ovarian -77.5% | OVCAR-3 ovarian -84.2% | HS 578T breast -33.8%
inactive: NCI/ADR-RES ovarian 46.4%

COc1cc(-c2ccc3cc(OC)c(OC)c(OC)c3c2)cc(OC)c1OC
inactive: SK-MEL-2 melanoma 61% | EKVX NSCLC 65.7% | SN12C renal 92.9% | TK-10 renal 85.7% | ACHN renal 79.8% | CAKI-1 renal 42.5% | A498 renal 77.3% | CCRF-CEM leukemia 55.2% | MOLT-4 leukemia 83.9% | RPMI-8226 leukemia 53.1% | OVCAR-5 ovarian 82% | OVCAR-4 ovarian 61.2% | SK-OV-3 ovarian 76.7% | IGROV1 ovarian 68.6% | OVCAR-3 ovarian 78.9% | HS 578T breast 69.1% | NCI/ADR-RES ovarian 36.6%
active: SR leukemia 4.29%
